Laboratory results published in ChEMBL document CHEMBL4513216, “Probing the Open Global Health Chemical Diversity Library for Multistage-Active Starting Points for Next-Generation Antimalarials” (ACS Infect Dis, 2020).
Out of some 69,000 compounds screened, about 8,600 (12%) showed an effect of 50% or more. Shown is part of a subset that was picked to be rich in strong results.

Tested on: Plasmodium berghei
Assay: Screen against P. berghei liver stage (PbLuc), transformed with Luciferase, at 10uM
Format: functional, HepG2
Settings: tested at 10 uM

Row | SMILES | INHIBITION [%]
1 | CO[C@H]1CO[C@@]2(CCCN(C(=O)N3CCCC3)C2)C1 | 45.7
2 | CC(=O)Nc1ccc(CCC2(NC(=O)C3CC3)CCCCC2)cn1 | 59.2
3 | CN(Cc1ccco1)Cc1cncc2c1CCN(S(C)(=O)=O)C2 | 40.1
4 | CCC1=NC(SCC(=O)c2ccc(Cl)cc2)c2cc(CC)sc2N1 (stereo not given) | 30
5 | CC(C)NCc1cc2n(n1)CCN(C1CCCCC1)C2 | 14.9
6 | OC(CNc1nc(C2CCCC2)nc2c1CCNCC2)C(F)(F)F (stereo not given) | 52.1
7 | COCCNc1nc(NCCc2ccccc2)nc2nccnc12 | -14.9
8 | CN(C)C(CNC(=O)NCCc1cccc(O)c1)c1ccco1 (stereo not given) | 41.4
9 | CN(Cc1cccs1)C(=O)CN1CCCC1Cn1cncn1 (stereo not given) | 23.5
10 | CCn1cnnc1C1CCN(C(=O)c2ccccc2F)CC1 | 21
11 | Cc1cc(O)c(OCC(=O)Nc2nccs2)cn1 | -18
12 | Cc1cc(C(=O)N2CCc3nnc(N(C)C)cc3C2)c(C)n1C1CC1 | 19.4
13 | O=C(NCc1cncc2c1CCN(C1CCOCC1)C2)c1ccco1 | 61.3
14 | CCc1ncc(C(=O)NCCN(C)S(C)(=O)=O)cn1 | 43.2
15 | N#Cc1ccc(C(=O)NCC2(N3CCOCC3)CCCC2)nc1 | 10.8
16 | Cc1cc(N2CCCN(C(=O)CSCC3CC3)CC2)ccn1 | 37.6
17 | CSc1ncnc(NCc2ccco2)c1C#N | 9
18 | COCCn1ccnc1-c1cc(CN2CCCCC2)cs1 | 8.51
19 | Cc1nn(C)c(C)c1C1COCCN1C(=O)CC(C)(C)C (stereo not given) | 62.2
20 | C1CC(CN2CCO[C@H]3[C@H](OCC4CC4)CC[C@@H]32)CCO1 | 40.9
21 | CCN(c1ccc(C(=O)NCCCN2CCCC2)cc1)S(=O)(=O)CC | -7.11
22 | CCn1c(C)cc(C(=O)N2CCc3nnc(N)cc3C2)c1C | 68.8
23 | O[C@@H]1CC(CNCc2ccc(Cl)cc2)(COc2cccnc2)C[C@@H]1O (stereo not given in full) | -26.2
24 | Cc1nc(C)n(CC2CN(Cc3ccccc3OC(C)C)CCO2)n1 (stereo not given) | 26.5
25 | Cc1ccc2c(c1)[C@@H](CC(=O)N1CCN(C)CC1)CCO2 | -12.2

Row | SMILES | INHIBITION [%]
26 | CCOCC(O)CN1CCN(C(=O)Cc2cccc(C)c2)CC1 (stereo not given) | -52.95
27 | Nc1cc(CC2COc3ccccc3C2)ccn1 (stereo not given) | 57.9
28 | CCC[C@H]1CN(C(=O)CCn2ccccc2=O)C[C@@H]1NS(C)(=O)=O | -7.98
29 | CN1CCCN(c2ncnc(N3CCOCC3)c2N)CC1 | 32.2
30 | CCc1ccc2c(C3CN(S(C)(=O)=O)C3)ncn2c1 | 40.8
31 | COCCN(C)C[C@@H]1CN(C(=O)NC2CCCCC2)C[C@@H]1CO | 50.2
32 | CCCn1c(SCC(N)=O)nnc1-c1csc2c1CCCC2 | 19.8
33 | OCC1CCCCN1Cc1cc(O)c2cccc(F)c2n1 (stereo not given) | 27.6
34 | CC(C#N)CSc1ccccc1NCC(=O)Nc1ccccc1 (stereo not given) | 26.5
35 | COc1ccc(C(C)N2CCC(CO)CC2)cc1Cl (stereo not given) | 40.6
36 | CC(=O)N1CCc2ccc(NC(=O)c3cn(C)nn3)cc2C1 | 24.2
37 | COc1ccc(CN(CCC#N)CCN2CCOCC2)cc1OC | 43.4
38 | CNC(=O)N1CCC2(CC1)c1ncc(C)n1CCN2C | 48.4
39 | CCN(CC)C(=O)Cc1csc(C(C)C)n1 | -4.4
40 | O=C1CC2(CCN(c3nccc(-c4cc(C(=O)O)ccn4)n3)CC2)CN1 | 64.9
41 | Cc1nc2ccc(CN3CC4(CCOC4)CCC3=O)cc2[nH]1 (stereo not given) | 67.4
42 | Cc1ncc(-c2ccncc2)c(C2CCN(C(=O)c3ccno3)CC2)n1 | 24.05
43 | CN(Cc1ccc(F)cc1)C(=O)CN1CCCC(Cn2cncn2)C1 (stereo not given) | 11.6
44 | c1coc(CN2CC[C@@H]3O[C@@H](COCC4CCOCC4)CC[C@@H]32)c1 | -30
45 | Cc1ccc(C(CNC(=O)c2c(C)noc2C(C)C)N(C)C)cc1 (stereo not given) | 7.12
46 | COCCC(=O)N1CCN(CC2CC2)c2ncccc2C1 | 55.7
47 | COc1c(CNCCc2c[nH]c3ccccc23)c(C)nn1C | 30.1
48 | CCC(C)NC(=O)c1cc(S(N)(=O)=O)c(Br)s1 (stereo not given) | 14
49 | CC1CNC(=O)CCN1Cc1cc(O)c2cccc(F)c2n1 (stereo not given) | 51.2
50 | Cc1n[nH]c(C2CN(CC(=O)NCc3cccs3)CCO2)n1 (stereo not given) | 8.9

Row | SMILES | INHIBITION [%]
51 | Cc1cccn2c(CNC(C)CO)cnc12 (stereo not given) | 24.7
52 | CN(Cc1ccn[nH]1)C(=O)CCC(=O)NC1CCCC1 | 31.2
53 | CN1CCN(C2CCN(Cc3nc(-c4ccoc4)no3)CC2)C1=O | 59.4
54 | CCOC(=O)CC1CCCCN1C(=O)c1cccc2ccnn12 (stereo not given) | -22.1
55 | CC(C)(C)CC(=O)NCCn1ccc(-c2ccncc2)n1 | -4.99
56 | CC(C)COC(C)C(=O)NCc1ccccc1 (stereo not given) | -10.1
57 | COCCOc1ccc(CNC2CCc3ncnn3C2)cc1OC (stereo not given) | 49.5
58 | N#Cc1cccc(CN2CC3(CCCCN3c3cncnc3)CC2=O)c1 (stereo not given) | 27.5
59 | c1cnc(N2C[C@H]3CC[C@@H](C2)N(Cc2ccsc2)C3)nc1 | 15.7
60 | CC(CNCc1ccc(F)cc1)Oc1ccccn1 (stereo not given) | 13.8
61 | COc1ccc(CCn2cnc(C#N)n2)cc1 | -7.46
62 | CCc1nc(CN(C(C)=O)C2CCN(CCc3ccccc3)C2)no1 (stereo not given) | 19.4
63 | CCc1cnc(N2C[C@@H]3C[C@H](C(=O)NC4CCC4)[C@H](C2)O3)nc1 | 5.63
64 | CCOC(=O)c1cnn(-c2cc(Oc3cccc(C)c3)ncn2)c1N | 51.6
65 | CCn1[nH]c(C)c2c(C(F)(F)F)cc(=O)nc1-2 | 31.7
66 | Nc1c(Cl)cnn1C1CCN(Cc2ccccc2)C1 (stereo not given) | 37.7
67 | CC(C)C1CN(C(=O)c2ccc(Cl)cn2)CCCN1CC1CC1 (stereo not given) | 14.9
68 | O=C(C[S+]([O-])Cc1ccc(Cl)cc1Cl)N1CCc2sccc2C1 (stereo not given) | 21.8
69 | CN1CCCC(Cc2cncc(C(=O)NC3CC3)c2)C1 (stereo not given) | 8.72
70 | COc1cccc(N2CCN(CC(O)c3cc(C)ccc3C)CC2)c1 (stereo not given) | 67.9
71 | COc1cccc(OC)c1CC(=O)NC(C#N)c1ccsc1 (stereo not given) | 0.0944
72 | CC(C)N1CCCn2nc(C(=O)NCc3ccccc3F)cc2C1 | 62.6
73 | COCCNc1ccccc1CNC(=O)NCc1cnc(C)s1 | 52.1
74 | CCc1nc(C2CCCN(c3ncc(Br)cn3)C2)no1 (stereo not given) | 31.7
75 | Cc1ccc(C(=O)NCC2(O)CCOCC2)cc1Br | -65.5
